# The whole screen tested about 5,500 compounds, of which about 2,000 (36%) were called active. About 18% were inconclusive and are not listed. The list shows a part of the results. Unmarked numbers belong to inactive results. Rule as the data show it: active = normalized growth mostly below about 0.91 (no sharp cut-off); inconclusive = no clear call, values can overlap the other calls; inactive = mostly above about 0.92.
# Test: chemical genetic growth profiling, strain panel (AID 1159580);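 also: tested at 20 µM; growth read once vehicle control cultures reached saturation at 30 °C; 1 = growth at the plate median or of vehicle wells; lower values mean less growth of the strain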
# Settings: S. cerevisiae deletion strains, growth OD
smiles,measurement,setting,value
O=c1cccc2ccc(O)c(O)c2c1O,normalized growth,"locus YAL021C, strain ccr4, active compounds read low",0.443 (active)
same,normalized growth,"locus YAL026C, strain drs2, active compounds read low",0.791 (active)
same,normalized growth,"locus YAL030W, strain snc1, active compounds read low",0.948
same,normalized growth,"locus YBL061C, strain skt5, active compounds read low",0.901 (active)
same,normalized growth,"locus YBR009C, strain hhf1, active compounds read low",0.822 (active)
same,normalized growth,"locus YBR021W, strain FUR4, active compounds read low",1.02
same,normalized growth,"locus YBR023C, strain chs3, active compounds read low",0.887 (active)
same,normalized growth,"locus YBR171W, strain sec66, active compounds read low",0.928
same,normalized growth,"locus YBR229C, strain ROT2, active compounds read low",0.385 (active)
same,normalized growth,"locus YBR231C, strain swc5, active compounds read low",0.853 (active)
same,normalized growth,"locus YCL011C, strain gbp2, active compounds read low",0.913
same,normalized growth,"locus YCL016C, strain dcc1, active compounds read low",0.938
same,normalized growth,"locus YCL029C, strain bik1, active compounds read low",0.598 (active)
same,normalized growth,"locus YCL061C, strain MRC1, active compounds read low",0.949
same,normalized growth,"locus YCL069W, strain vba3, active compounds read low",0.945
same,normalized growth,"locus YCR088W, strain abp1, active compounds read low",0.961
same,normalized growth,"locus YDL005C, strain med2, active compounds read low",1
same,normalized growth,"locus YDL035C, strain GPR1, active compounds read low",0.117 (active)
same,normalized growth,"locus YDL040C, strain nat1, active compounds read low",1
same,normalized growth,"locus YDL074C, strain BRE1, active compounds read low",0.241 (active)
same,normalized growth,"locus YDL101C, strain DUN1, active compounds read low",0.145 (active)
same,normalized growth,"locus YDL134C, strain PPH21, active compounds read low",0.112 (active)
same,normalized growth,"locus YDL185W, strain tfp1, active compounds read low",0.955
same,normalized growth,"locus YDL192W, strain arf1, active compounds read low",0.579 (active)
same,normalized growth,"locus YDR001C, strain nth1, active compounds read low",0.975
same,normalized growth,"locus YDR069C, strain doa4, active compounds read low",0.625 (active)
same,normalized growth,"locus YDR101C, strain arx1, active compounds read low",0.734 (active)
same,normalized growth,"locus YDR137W, strain rgp1, active compounds read low",0.161 (active)
same,normalized growth,"locus YDR159W, strain sac3, active compounds read low",0.261 (active)
same,normalized growth,"locus YDR162C, strain NBP2, active compounds read low",0.0859 (active)
same,normalized growth,"locus YDR195W, strain ref2",1.06
same,normalized growth,"locus YDR297W, strain sur2, active compounds read low",0.92 (active)
same,normalized growth,"locus YDR318W, strain mcm21, active compounds read low",0.709 (active)
same,normalized growth,"locus YDR334W, strain swr1, active compounds read low",0.885 (active)
same,normalized growth,"locus YDR335W, strain msn5, active compounds read low",0.748 (active)
same,normalized growth,"locus YDR388W, active compounds read low",0.718 (active)
same,normalized growth,"locus YDR392W, strain spt3, active compounds read low",0.715 (active)
same,normalized growth,"locus YDR502C, strain sam2, active compounds read low",0.372 (active)
same,normalized growth,"locus YEL003W, strain gim4, active compounds read low",0.823 (active)
same,normalized growth,"locus YEL037C, strain rad23, active compounds read low",0.938
same,normalized growth,"locus YEL061C, strain CIN8 (second series), active compounds read low",0.922
same,normalized growth,"locus YEL061C, strain CIN8, active compounds read low",0.301 (active)
same,normalized growth,"locus YER015W, strain faa2, active compounds read low",0.816 (active)
same,normalized growth,"locus YER016W, strain bim1, active compounds read low",0.96
same,normalized growth,"locus YER110C, active compounds read low",1.01
same,normalized growth,"locus YER111C, strain swi4, active compounds read low",0.403 (active)
same,normalized growth,"locus YER155C, strain BEM2 (second series), active compounds read low",0.73 (active)
same,normalized growth,"locus YER155C, strain BEM2, active compounds read low",0.652 (active)
same,normalized growth,"locus YER167W, strain BCK2, active compounds read low",0.45 (active)
same,normalized growth,"locus YFR010W, strain ubp6, active compounds read low",0.795 (active)
same,normalized growth,"locus YGL078C, strain dbp3, active compounds read low",1.03
same,normalized growth,"locus YGL086W, strain mad1, active compounds read low",0.365 (active)
same,normalized growth,"locus YGL167C, strain pmr1, active compounds read low",0.955
same,normalized growth,"locus YGL173C, strain kem1, active compounds read low",0.791 (active)
same,normalized growth,"locus YGL227W, strain vid30, active compounds read low",1.01
same,normalized growth,"locus YGL240W, strain doc1, active compounds read low",0.995
same,normalized growth,"locus YGL248W, strain PDE1, active compounds read low",0.185 (active)
same,normalized growth,"locus YGL253W, strain hxk2, active compounds read low",0.875 (active)
same,normalized growth,"locus YGR135W, strain pre9, active compounds read low",0.523 (active)
same,normalized growth,"locus YGR252W, strain gcn5, active compounds read low",0.501 (active)
same,normalized growth,"locus YHR013C, strain ard1, active compounds read low",0.962
same,normalized growth,"locus YHR027C, strain rpn1, active compounds read low",0.841 (active)
same,normalized growth,"locus YHR079C, strain IRE1 (second series), active compounds read low",0.702 (active)
same,normalized growth,"locus YHR094C, strain hxt1, active compounds read low",0.914 (active)
same,normalized growth,"locus YHR129C, strain ARP1, active compounds read low",0.294 (active)
same,normalized growth,"locus YHR142W, strain chs7, active compounds read low",0.762 (active)
same,normalized growth,"locus YHR200W, strain rpn10, active compounds read low",0.626 (active)
same,normalized growth,"locus YIL066C, strain RNR3, active compounds read low",0.104 (active)
same,normalized growth,"locus YIL073C, strain SPO22, active compounds read low",0.134 (active)
same,normalized growth,"locus YIL125W, strain kgd1, active compounds read low",1.01
same,normalized growth,"locus YIR030C, strain dcg1, active compounds read low",0.836 (active)
same,normalized growth,"locus YJL092W, strain hpr5, active compounds read low",0.963
same,normalized growth,"locus YJL095W, strain BCK1 (second series), active compounds read low",0.871 (active)
same,normalized growth,"locus YJL095W, strain BCK1, active compounds read low",0.0994 (active)
same,normalized growth,"locus YJL115W, strain asf1, active compounds read low",0.954
same,normalized growth,"locus YJL129C, strain trk1, active compounds read low",0.562 (active)
same,normalized growth,"locus YJL134W, strain LCB3, active compounds read low",0.477 (active)
same,normalized growth,"locus YJL154C, strain vps35, active compounds read low",0.961
same,normalized growth,"locus YJL164C, strain tpk1, active compounds read low",0.844 (active)
same,normalized growth,"locus YJL166W, strain qcr8, active compounds read low",0.872 (active)
same,normalized growth,"locus YJL168C, strain set2, active compounds read low",0.937
same,normalized growth,"locus YJL187C, strain SWE1 (second series), active compounds read low",0.106 (active)
same,normalized growth,"locus YJL187C, strain SWE1, active compounds read low",0.893 (active)
same,normalized growth,"locus YJR075W, strain HOC1, active compounds read low",0.358 (active)
same,normalized growth,"locus YKL068W, active compounds read low",1.08 [resistant] (active)
same,normalized growth,"locus YKL085W, strain MDH1 (second series), active compounds read low",1.04
same,normalized growth,"locus YKL085W, strain MDH1, active compounds read low",1.04
same,normalized growth,"locus YKL160W, strain elf1, active compounds read low",0.901 (active)
same,normalized growth,"locus YKR001C, strain vps1, active compounds read low",0.453 (active)
same,normalized growth,"locus YKR026C, strain gcn3, active compounds read low",0.965
same,normalized growth,"locus YKR091W, strain srl3, active compounds read low",0.99
same,normalized growth,"locus YLL001W, strain dnm1, active compounds read low",0.917
same,normalized growth,"locus YLL026W, active compounds read low",0.913 (active)
same,normalized growth,"locus YLL041C, strain sdh2, active compounds read low",0.944
same,normalized growth,"locus YLR027C, strain aat2, active compounds read low",0.897 (active)
same,normalized growth,"locus YLR039C, strain RIC1, active compounds read low",0.179 (active)
same,normalized growth,"locus YLR058C, strain SHM2, active compounds read low",0.126 (active)
same,normalized growth,"locus YLR102C, strain apc9, active compounds read low",0.966
same,normalized growth,"locus YLR221C, strain rsa3, active compounds read low",0.854 (active)
same,normalized growth,"locus YLR258W, strain gsy2, active compounds read low",0.903 (active)
same,normalized growth,"locus YLR262C, strain YPT6 (second series), active compounds read low",0.397 (active)
same,normalized growth,"locus YLR268W, strain sec22, active compounds read low",0.285 (active)
same,normalized growth,"locus YLR320W, strain mms22, active compounds read low",0.689 (active)
same,normalized growth,"locus YLR330W, strain CHS5, active compounds read low",0.615 (active)
same,normalized growth,"locus YLR342W, strain FKS1 (second series), active compounds read low",0.183 (active)
same,normalized growth,"locus YLR342W, strain FKS1, active compounds read low",0.893 (active)
same,normalized growth,"locus YLR357W, strain rsc2, active compounds read low",0.857
same,normalized growth,"locus YLR370C, strain arc18, active compounds read low",0.903 (active)
same,normalized growth,"locus YLR371W, strain rom2, active compounds read low",0.651 (active)
same,normalized growth,"locus YLR384C, strain iki3, active compounds read low",0.944
same,normalized growth,"locus YLR418C, strain cdc73, active compounds read low",0.26 (active)
same,normalized growth,"locus YML016C, strain PPZ1, active compounds read low",0.0765 (active)
same,normalized growth,"locus YML032C, strain rad52, active compounds read low",0.785 (active)
same,normalized growth,"locus YML120C, strain ndi1, active compounds read low",0.208 (active)
same,normalized growth,"locus YML124C, strain tub3, active compounds read low",0.742 (active)
same,normalized growth,"locus YMR058W, strain fet3, active compounds read low",0.344 (active)
same,normalized growth,"locus YMR078C, strain ctf18, active compounds read low",0.965
same,normalized growth,"locus YMR125W, strain sto1, active compounds read low",1
same,normalized growth,"locus YMR129W, active compounds read low",0.976
same,normalized growth,"locus YMR205C, strain PFK2, active compounds read low",0.722 (active)
same,normalized growth,"locus YMR223W, strain ubp8, active compounds read low",0.69 (active)
same,normalized growth,"locus YMR231W, strain pep5, active compounds read low",0.463 (active)
same,normalized growth,"locus YMR263W, strain SAP30, active compounds read low",0.481 (active)
same,normalized growth,"locus YMR307W, strain GAS1, active compounds read low",0.34 (active)
same,normalized growth,"locus YNL067W, strain RPL9B, active compounds read low",0.271 (active)
same,normalized growth,"locus YNL071W, strain lat1, active compounds read low",0.87 (active)
same,normalized growth,"locus YNL209W, strain ssb2, active compounds read low",0.722 (active)
same,normalized growth,"locus YNL233W, strain BNI4, active compounds read low",0.419 (active)
same,normalized growth,"locus YNL248C, strain rpa49, active compounds read low",0.912
same,normalized growth,"locus YNL250W, strain rad50, active compounds read low",1.06
same,normalized growth,"locus YNL271C, strain bni1, active compounds read low",0.97
same,normalized growth,"locus YNL298W, strain CLA4, active compounds read low",0.982
same,normalized growth,"locus YNL307C, strain MCK1, active compounds read low",0.799 (active)
same,normalized growth,"locus YNL322C, strain KRE1 (second series), active compounds read low",0.959
same,normalized growth,"locus YNL322C, strain KRE1, active compounds read low",0.105 (active)
same,normalized growth,"locus YNR049C, strain mso1, active compounds read low",0.98
same,normalized growth,"locus YNR052C, strain pop2, active compounds read low",0.328 (active)
same,normalized growth,"locus YOL012C, strain htz1",0.205
same,normalized growth,"locus YOL147C, strain pex11, active compounds read low",0.65 (active)
same,normalized growth,"locus YOR001W, strain rrp6, active compounds read low",0.892
same,normalized growth,"locus YOR061W, strain CKA2, active compounds read low",0.255 (active)
same,normalized growth,"locus YOR069W, strain VPS5, active compounds read low",0.176 (active)
same,normalized growth,"locus YOR070C, strain gyp1, active compounds read low",0.902 (active)
same,normalized growth,"locus YOR080W, strain dia2, active compounds read low",0.973
same,normalized growth,"locus YOR083W, strain WHI5, active compounds read low",0.86 (active)
same,normalized growth,"locus YOR106W, strain vam3, active compounds read low",0.592 (active)
same,normalized growth,"locus YOR136W, strain idh2, active compounds read low",0.712 (active)
same,normalized growth,"locus YOR144C, strain elg1, active compounds read low",0.788 (active)
same,normalized growth,"locus YOR184W, strain ser1, active compounds read low",0.332 (active)
same,normalized growth,"locus YOR265W, strain rbl2, active compounds read low",0.939
same,normalized growth,"locus YOR270C, strain vph1, active compounds read low",0.369 (active)
same,normalized growth,"locus YOR290C, strain snf2, active compounds read low",0.376 (active)
same,normalized growth,"locus YOR316C, strain cot1, active compounds read low",0.881 (active)
same,normalized growth,"locus YPL051W, strain arl3, active compounds read low",0.672 (active)
same,normalized growth,"locus YPL078C, strain atp4, active compounds read low",0.466 (active)
same,normalized growth,"locus YPL106C, strain sse1, active compounds read low",0.815 (active)
same,normalized growth,"locus YPL240C, strain hsp82, active compounds read low",0.972
same,normalized growth,"locus YPR119W, strain clb2, active compounds read low",0.984
same,normalized growth,"locus YPR141C, strain kar3, active compounds read low",1.04
same,normalized growth,"locus YPR163C, strain tif3, active compounds read low",0.764 (active)
same,normalized growth,"locus YPR167C, strain met16, active compounds read low",0.81 (active)
same,normalized growth,"strain wtn01, active compounds read low",0.337 (active)
